Screening data: PubChem BioAssay, several laboratories
CCHFV vOTU inh – CCHFV vOTU protease inhibitors, primary screen, biochemical, Pep-AMC substrate, fluorescence | hit rate 0.55% among 370,000 | inhibition, % at 11.5 µM | Crimean-Congo hemorrhagic fever virus L polyprotein viral ovarian tumor (vOTU) protease …; in the data active = inhibition above about 30%; note: 0% = vehicle wells with enzyme and 100% = no enzyme wells
PfHsp40 rescue – rescue of yeast from PfHsp40 toxicity, primary screen, S. cerevisiae, ATP luminescence; S. cerevisiae expressing PfHsp40, growth rescue; growth rescue, % at 12.5 µM; hit rate 0.68% among 340,000; in the data active = growth rescue above about 28%, passing the limit was not always enough;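 note: yeast W303a lacking pdr1 and pdr3 grown in galactose medium; growth measured after three days at 30 °C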
Yp Topo-I inh – Yersinia pestis topoisomerase I inhibitors, primary screen, biochemical, cleavage product accumulation, plate reader, single point; Y. pestis Topo-I cleavage product accumulation; activity, % at 10 µM; DNA topoisomerase I (Yersinia pestis CO92); hit rate 0.064% among 360,000; in the data active = activity above about 50%, passing the limit was not always enough
PrPC surface inh – inhibitors of human cell surface prion protein PrPC, primary screen, cell-based, TR-FRET. inhibition, % at 13.8 µM. hit rate 0.43% among 370,000. AID 720596, 2013. Major prion protein (Homo sapiens), P04156. TR-FRET read-out; in the data active = inhibition above about 24%; note: 0% = median of the test wells and 100% = reference compound wells
PrP 5UTR inh – inhibition of PrP 5' UTR reporter expression; hit rate 0.35% among 340,000; cell-based PrP 5' UTR mRNA reporter, plate reader; inhibition, % (concentration not given with the values); in the data active = inhibition above about 52%; note: 0 = median of the neutral control wells
BJeLR lethal – MLPCN primary cell-based screen for lethality selective to Ras in HRASV12 cells; BJeLR (HRASV12) viability, CellTiter-Glo ATP luminescence, 48 h; hit rate 0.17% among 300,000; inhibition, % (test concentration not listed); AID 1554, 2009; in the data active = inhibition above about 50%
PrPC confirm – confirmation of inhibitors of cell surface human prion protein, confirmation, cell-based, TR-FRET; shares compounds with PrPC surface inh; cell surface PrPC level; inhibition, % at 13.8 µM; hit rate 65% among 1,500; AID 743200, 2013; in the data active = inhibition above about 25%
LD9 cytotox – cytotoxicity in LD9 cells, cytotoxicity control for cell surface PrPc inhibitor project, cell-based, luminescence, high throughput | shares compounds with PrPC surface inh | inhibition, % at 13.8 µM | hit rate 29% among 1,500 | AID 743201, 2013 | luminescence viability; in the data active = inhibition above about 9.5%
* marks the source's active call; other numbers are inactive results; . = no result given; ! = a repeat was not active. Most compounds without a hit are left out; they make up all but 2% or so of the library.

SMILES | CCHFV vOTU inh | PfHsp40 rescue | Yp Topo-I inh | PrPC surface inh | PrP 5UTR inh | BJeLR lethal | PrPC confirm | LD9 cytotox
O=C(Cc1cccs1)Nc1cccc(C(=O)Nc2ccco2)c1 | 18.1 | -0.1 | 4.2 | 27.1* | -19.1 | . | 10.4 | -6.6
COC(=O)c1cccc(OC[C@@H](O)CN2CCC(C(O)(c3ccccc3)c3ccccc3)CC2)c1 | 13.3 | . | . | -11.2 | . | . | . | .
Cc1cccc(-c2cccc3c4c([nH]c23)[C@@H]2C[C@H](N(C)C(=O)c3ccccc3F)[C@H]([C@H](C)O)CN2CC4)c1 | 10.4 | . | . | -9.7 | . | . | . | .
OC(COc1ccc2ccccc2c1Br)Cn1cnc(-c2ccccc2)c1 (stereo not given) | 7.4 | 1.2 | 21.6 | 65.4* | -10.2 | 9.1 | 83.6* | 0.6
Cc1ccc(C(=O)Nc2ccc3cn[nH]c3c2)cc1S(=O)(=O)N1CCCCC1 | 12.7 | 14.4 | 13.3 | 25.6* | -51.3 | -2.6 | 18.1 | 0.5
COC(=O)C1CN(Cc2ccc(C)cc2)CCS(=O)(=O)N1Cc1cn(Cc2ccc(F)cc2)nn1 (stereo not given) | -1.3 | . | . | 1.2 | . | . | . | .
COc1ccc(-c2nc3ccc(Br)cn3c2Cc2cccc(Cl)c2)cc1OC | 15.4 | . | . | 26.6* | . | . | 61.2* | 0.2
CCOC(=O)CSc1nc(C2CC2)nc2ccccc12 | -4.9 | 1.3 | 4.1 | 25.2* | -10.3 | -2.0 | 42.7* | -2.6
Cc1ccc(C(=O)Nc2cccc(C(=O)NCc3ccco3)c2)cc1 | 0.4 | -0.7 | -5.4 | 39.0* | -52.5 | 2.5 | 21.9 | 17.0*
Cc1cc(C)c2sc(NNC(=O)c3ccc(S(=O)(=O)N4CCc5ccccc5C4)cc3)nc2c1 | 25.5 | 364.4* | 27.7 | 29.0* | 23.0 | 11.3 | 30.0* | 12.0*
O=C(CCSc1ccc(Cl)cc1)N1CCN(c2ccc(O)cc2)CC1 | 10.9 | 17.5 | 30.9 | 38.3* | -13.8 | -17.2 | 28.3* | 1.0
Cc1nnc(-n2cccc2)s1 | -1.3 | . | . | -1.2 | . | . | . | .
S=C(NCc1ccco1)Nc1ccc(Cl)cc1 | -0.1 | 0.4 | -4.2 | 2.0 | -17.1 | 4.9 | . | .
Cc1nn(Cc2ccc(Cl)cc2)c(C)c1NC(=O)c1cc(-c2ccco2)on1 | -15.2 | 0.1 | -3.3 | 32.4* | 1.5 | 1.5 | 31.2* | 4.1
CCCCCCSc1cc(-c2nc3ccc(C)cn3c2NCCCC)ccc1OC | 0.7 | 7.4 | 21.2 | 1.3 | -9.0 | . | . | .
CCc1cn(C2CC(O)C(CO)O2)c(=O)[nH]c1=O (stereo not given) | 2.5 | -0.9 | 3.5 | 9.4 | -10.8 | . | . | .
CC(C)c1nc(SCC(=O)NC2CCCCC2)c2ccccc2n1 | -7.6 | 1.5 | 2.1 | 3.4 | 7.5 | -8.1 | . | .
CCc1ccc(C(=O)NNc2cc(Cl)ccc2Cl)cc1 | -3.0 | 1.1 | -14.3 | 27.9* | -18.9 | 5.3 | 25.0* | 5.1
CCOc1cc(S(=O)(=O)n2cc(-c3ccc(F)cc3)c(N)n2)cc(OCC)c1OCC | 21.8 | -0.7 | 6.4 | 29.4* | -10.6 | 9.9 | 18.6 | 4.0
CCOc1ccc(NC(=O)Nc2cccn(Cc3ccccc3)c2=O)cc1 | 2.9 | 0.8 | -0.7 | 29.8* | -26.3 | 6.1 | 15.4 | -7.4
CC1=Nc2ccc(C)cc2/C1=C/c1c(N)n2oc(C)cc2nc1=O | 6.5 | -0.3 | 4.6 | 45.6*! | -12.7 | -0.5 | 15.8 | -5.2
CN(Cc1ccccc1)C1(CNC(=O)CCC(F)(F)F)Cc2ccccc2C1 | 9.8 | -0.5 | 12.5 | 25.5* | -16.4 | -2.8 | 14.9 | -0.4
O=c1[nH]c(O)c(C=NC2CCCCC2)c(=O)[nH]1 | -15.5 | -0.9 | 6.1 | 9.1 | -10.3 | 9.3 | . | .
O=C1N2CCc3ccccc3C2CS(=O)(=O)N1CCc1ccccc1 (stereo not given) | -0.1 | . | . | 1.9 | . | . | . | .
Cc1cc(NC(=O)CCSc2nc(-c3ccco3)cc(C(F)(F)F)n2)no1 | 2.0 | 0.8 | 7.3 | 1.3 | -11.1 | -3.6 | . | .
SMILES | CCHFV vOTU inh | PfHsp40 rescue | Yp Topo-I inh | PrPC surface inh | PrP 5UTR inh | BJeLR lethal | PrPC confirm | LD9 cytotox
CC(C)c1nc(SCC(=O)Nc2nccs2)c2ccccc2n1 | 3.0 | 0.0 | -6.8 | 50.5* | 5.1 | -9.7 | 89.6* | -3.7
O=C(N/N=C/c1ccc(O)cc1O)c1ccc(CN2C(=O)c3cccc4cccc2c34)cc1 | 22.8 | 15.6 | -10.4 | 30.7* | 22.2 | 14.4 | 29.1* | 18.7*
COC(=O)[C@]12C[C@H](CC(=O)NCCc3ccccc3OC)C(=O)N(Cc3ccc(Cl)cc3Cl)C1=C[C@H](C(C)C)O[C@@H]2C1CC1 | 18.4 | . | . | -3.8 | . | . | . | .
COc1ccc(CNC(=O)c2cccc3c(-c4cccc(C(N)=O)c4)coc23)cc1OC | 4.6 | . | 30.4 | 36.6* | . | . | 24.6* | 27.6*
O=C(Nc1cc(S(=O)(=O)N2CCOCC2)ccc1N1CCCC1)c1ccc(Cl)cc1 | -9.8 | 0.1 | 14.3 | 11.7 | -14.3 | . | . | .
Oc1ccccc1Nc1nc(NCc2ccco2)c2ccccc2n1 | 1.3 | -1.6 | -3.4 | -2.4 | -17.0 | 9.2 | . | .
Cc1ccc(C(=O)NCc2ccco2)cc1 | 6.9 | -1.0 | 2.5 | 4.2 | -12.6 | -1.1 | . | .
Cc1ccc2c(c1)[C@H]1[C@H](CO2)[C@H](c2ccccc2)[C@]2(C)C(=O)Nc3ccc(Cl)cc3C(=O)N12 | 13.6 | -0.7 | 7.2 | 24.8* | 2.4 | . | 14.2 | -7.3
COc1ccc2c(CC(=O)Nc3ncc(C)s3)coc2c1 | -17.0 | -0.1 | -7.6 | 28.6* | -95.4 | 3.3 | 34.5* | 6.5
O=C(Nc1ccc2c(c1)OCCO2)c1cccc(Cl)c1 | -4.9 | 5.1 | -11.2 | 0.3 | -76.3 | -11.4 | . | .
COC(=O)[C@]12C[C@H](CC(=O)NCCCN3CCCC3=O)C(=O)N(Cc3cccc4ccccc34)C1=C[C@H](C1CCCC1)O[C@@H]2C | 4.3 | . | . | 1.6 | . | . | . | .
CC(C)(C)NC(=O)[C@@H](c1cccnc1)N(C(=O)c1ccco1)c1ccc(C(C)(C)C)cc1 | . | . | . | 7.8 | . | . | . | .
CC(C)c1ccc(NC(=O)OC2CCC23CCC(c2ccccc2)CC3)cc1 (stereo not given) | . | . | . | -5.0 | . | . | . | .
